mIDH1 inhibitor: inhibitors of human mutant IDH1 R132H; O75874; 390,000 compounds, 0.093% hits; IDH1-R132H enzyme, NADPH consumption, diaphorase/resazurin fluorescence; Potency, µM (highest dose often 76.6 µM), most hits filed as inhibitors; AID 602179; also: nearly all actives have a fitted effect of over 65% in size
Target sequence (O75874 whole entry R132H, stated change not applied): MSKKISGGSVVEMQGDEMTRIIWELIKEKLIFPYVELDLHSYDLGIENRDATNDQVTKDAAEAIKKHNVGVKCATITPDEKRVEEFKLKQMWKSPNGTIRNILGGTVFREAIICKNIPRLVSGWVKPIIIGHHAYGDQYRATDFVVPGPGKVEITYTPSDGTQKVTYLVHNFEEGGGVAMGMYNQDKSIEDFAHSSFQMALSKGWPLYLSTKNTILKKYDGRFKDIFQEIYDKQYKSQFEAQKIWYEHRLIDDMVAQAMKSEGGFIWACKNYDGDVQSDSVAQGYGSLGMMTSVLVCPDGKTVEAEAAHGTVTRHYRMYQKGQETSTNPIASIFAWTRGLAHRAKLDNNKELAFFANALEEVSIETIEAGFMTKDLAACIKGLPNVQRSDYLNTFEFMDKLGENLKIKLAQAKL
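IDH1-R132H (0.5 ug/mL dispensed) in pH 7.5 Tris buffer was preincubated 30 min with compound, then given a substrate mix of 0.016 mM NADPH and 2 mM alpha-KG for 80 min at room temperature; remaining NADPH was read by diaphorase/resazurin fluorescence.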
TrxR1 substrate: is turned over as a substrate by rat TrxR1 | purified TrxR1 substrate turnover, NADPH consumption readout | Potency, µM (titrated, usually from 114 µM) | 390,000 compounds, 0.01% hits; also: nearly all actives have a fitted effect of over 50% in size
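Rat TrxR1, dispensed at 90 nM, was prereduced with 400 uM NADPH (final) for 5 min at ~22 deg C, then incubated with compound 15 min before 400 uM selenite. A first-read NADPH fluorescence drop versus no-compound background flagged substrates.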
12-LOX inh: inhibitors of human 12S-lipoxygenase ALOX12. P18054. purified 12hLO, xylenol orange hydroperoxide absorbance. Potency, µM (top dose mostly 108 µM), hits mostly inhibitors. 580,000 compounds, 1.1% hits
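Purified human 12hLO (150 nM final) in 25 mM Hepes, 0.01% Triton X-100, pH 7.0 was preincubated 15 min at room temperature with compound. Then 40 uM arachidonic acid was added, 30 min. Hydroperoxide was read by Fe-XO absorbance ratio 573/405 nm.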
Anesthetic bind: binds horse apoferritin like a general anesthetic; P02791; apoferritin/1-aminoanthracene competitive binding, fluorescence; Potency, µM (doses to about 77.5 µM), usual class: inhibitors; 350,000 compounds, 0.074% hits; AID 485281; also: nearly all actives have a fitted effect of over 20% in size
Target sequence (P02791 2-175 limits assumed): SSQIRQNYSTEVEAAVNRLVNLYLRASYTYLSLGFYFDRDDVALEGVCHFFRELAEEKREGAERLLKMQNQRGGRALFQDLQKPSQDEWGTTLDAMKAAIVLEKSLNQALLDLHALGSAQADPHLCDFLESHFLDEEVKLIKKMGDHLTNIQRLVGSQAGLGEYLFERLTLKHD
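Concentration-response curves derived by four-parameter Hill fitting of normalized fluorescence, where compounds displaced 1-AMA from 10 uM horse apoferritin following a brief 10 min room-temperature incubation; propofol titration acted as positive control.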
GRP78 ERSR act: induces the endoplasmic reticulum stress response in human glioma cells; Potency, µM, actives largely listed as activators; 420,000 compounds, 0.02% hits; U87-MG GRP78 promoter luciferase reporter, 16 h; also: series mostly up to about 76 µM; nearly all actives have a fitted effect of over 35% in size
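ERSR induction read as luciferase luminescence (Bright-Glo, 10 min at room temperature) in stably transfected human U87-MG glioma cells exposed to compounds for 16 h, using GRP78 as sensor.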
TrxR1 inh: blocks rat thioredoxin reductase 1. 390,000 compounds, 1% hits. recombinant rTrxR1, NADPH fluorescence consumption, selenite substrate. O89049. Potency, µM (titrated, usually from 114 µM), actives largely listed as inhibitors; also: nearly all actives have a fitted effect of over 65% in size
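Rat TrxR1 (90 nM in the dispensed reagent) was pre-reduced with 400 uM NADPH for 5 min at room temperature, then incubated with compound for 15 min. After 400 uM selenite was added, NADPH fluorescence (Ex 340/Em 450 nm) was followed for 8 min.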
Hits are given with their value; [ ] = another dose, or the depositor's remark. Hits are enriched below; roughly 1.7% of the tested compounds scored in any of these assays. Calls follow the shape of the dose curve; as a rule, active = well fitted curve in the direction sought with a large enough effect; inconclusive = small, poorly fitted or top-dose-only effect, or another doubt; inactive = no such curve, though single readings can be large; an effect the other way counts as inactive or inconclusive.

How did Cc1cc(C)cc(N2C(=O)CSC23C(=O)N(CC(=O)NCCc2ccccc2)c2ccccc23)c1 (centres undefined) do in these assays?
mIDH1 inhibitor: inactive; TrxR1 substrate: inactive; 12-LOX inh: inactive; Anesthetic bind: inactive; GRP78 ERSR act: inactive; TrxR1 inh: inactive

Results for COC(=O)[C@H]1CC(=O)N[C@@H]1c1ccc(OC(C)C)c(OC)c1 ?
12-LOX inh: inactive

Results for NC(=S)NN=C1CCC(C2CCCCC2)CC1 (centres undefined) ?
mIDH1 inhibitor: inactive; TrxR1 substrate: inactive[11.4 µM]; 12-LOX inh: 35µM; GRP78 ERSR act: inactive; TrxR1 inh: inactive[11.4 µM]

What do the screens show for `CCCCNC(=O)c1cccc2c1CCN2S(=O)(=O)c1cccc(C)c1`?
12-LOX inh: inactive

Results for Cn1cnnc1Sc1ccc(/C=C/C(=O)c2ccc(O)cc2)cc1[N+](=O)[O-] ?
mIDH1 inhibitor: inactive; TrxR1 substrate: inactive; 12-LOX inh: inactive; Anesthetic bind: inactive; GRP78 ERSR act: inconclusive; TrxR1 inh: 22µM

How did COCCNC(=O)[C@H]1C[C@H](Oc2ccccc2)CN1S(=O)(=O)c1ccc(F)cc1 do in these assays?
12-LOX inh: inactive

What do the screens show for `O=C(Cc1ccccn1)N1CCC2(CC1)Cc1ccccc1NC2=O`?
12-LOX inh: inactive

How did C=CCSc1nnc(NC(=O)c2cc(=O)c3ccc(C)cc3o2)s1 do in these assays?
12-LOX inh: inactive

How did Cc1nnnn1/C(=C\c1ccccc1)C(=O)OCC(=O)Nc1cccc(S(=O)(=O)N(C)C)c1 do in these assays?
mIDH1 inhibitor: inactive; TrxR1 substrate: inactive; 12-LOX inh: inactive; GRP78 ERSR act: inactive; TrxR1 inh: 13µM

What do the screens show for `COc1ccc(OC)c(NC(=O)c2nc(S(=O)(=O)Cc3ccccc3F)ncc2Cl)c1`?
TrxR1 substrate: inactive; GRP78 ERSR act: inactive; TrxR1 inh: inconclusive

How did CCCc1nc2c(sc3nc4c(cc32)COC(C)(C)C4)c(=O)n1Cc1ccco1 do in these assays?
mIDH1 inhibitor: inactive; TrxR1 substrate: inactive; 12-LOX inh: inactive; Anesthetic bind: inactive; GRP78 ERSR act: inactive; TrxR1 inh: 11µM

Results for c1ccc(-c2nc(CSC3=NCCCN3)cs2)cc1 ?
12-LOX inh: 15.8µM

Results for Cc1nc(CCNC(=O)C2CNCCO2)sc1C (centres undefined) ?
12-LOX inh: 8.9µM

How did Nc1sc2c(c1C(=O)c1ccccc1)CCCC2 do in these assays?
mIDH1 inhibitor: inactive; TrxR1 substrate: inactive; 12-LOX inh: inactive; Anesthetic bind: inconclusive; GRP78 ERSR act: inactive; TrxR1 inh: inconclusive

What do the screens show for `COc1ccc(CN(Cc2ccco2)C(=O)COc2ccccc2OC)cc1`?
mIDH1 inhibitor: inactive; TrxR1 substrate: inactive; 12-LOX inh: inconclusive; Anesthetic bind: inactive; GRP78 ERSR act: inactive; TrxR1 inh: inactive

How did CC(C)c1ccc(Nc2c(-c3ccccn3)nc3ccccn23)cc1 do in these assays?
mIDH1 inhibitor: inconclusive; TrxR1 substrate: inactive[2.29 µM]; 12-LOX inh: inactive; Anesthetic bind: inactive; GRP78 ERSR act: inactive; TrxR1 inh: inactive

How did O=C(NCCc1ccccc1)C1CCCN(C2CCN(Cc3ccncc3)CC2)C1 (centres undefined) do in these assays?
12-LOX inh: inactive

What do the screens show for `CCOP(=O)(OCC)C(C#N)=C1SCN(c2ccc(Cl)cc2)CS1`?
mIDH1 inhibitor: inactive; TrxR1 substrate: inactive; 12-LOX inh: inactive; Anesthetic bind: inactive; GRP78 ERSR act: inactive; TrxR1 inh: 13µM

What do the screens show for `O=C1CCCc2c1cc(-c1ccccc1)n2-c1ccc(O)cc1`?
mIDH1 inhibitor: inactive; TrxR1 substrate: inactive; 12-LOX inh: inconclusive; Anesthetic bind: inactive; GRP78 ERSR act: inactive; TrxR1 inh: inactive

What do the screens show for `COc1ccc(/C=C/C(=O)c2ccc(C(=O)O)s2)cc1OC`?
12-LOX inh: 5.6µM

How did CC(=O)NNC(=S)NC(=O)c1ccccc1 do in these assays?
mIDH1 inhibitor: inactive; TrxR1 substrate: inactive; 12-LOX inh: inconclusive; Anesthetic bind: inactive; GRP78 ERSR act: inactive; TrxR1 inh: inactive

Results for CCOC(=O)c1ccc(N2C(=O)c3n[nH]c(-c4ccco4)c3C2c2cccc([N+](=O)[O-])c2)cc1 (centres undefined) ?
mIDH1 inhibitor: inactive; TrxR1 substrate: inactive; 12-LOX inh: 32µM; Anesthetic bind: inactive; GRP78 ERSR act: inactive; TrxR1 inh: inactive

What do the screens show for `CC(C)Nc1ncnc2c1CN(C1CCCNC1)C(=O)CN2C` (centres undefined)?
12-LOX inh: 4µM

What do the screens show for `CCCN(Cc1ccccc1)C(=O)c1cc2ccccc2oc1=O`?
12-LOX inh: inactive

What do the screens show for `FC(F)Oc1ccc(NC(=S)NCc2ccccc2)cc1`?
mIDH1 inhibitor: inactive; TrxR1 substrate: inactive; 12-LOX inh: inconclusive; Anesthetic bind: inactive; GRP78 ERSR act: inactive; TrxR1 inh: inactive

How did COc1ccc(S(=O)(=O)N2CCN(C(=O)C3COc4ccccc4O3)CC2)cc1 (centres undefined) do in these assays?
mIDH1 inhibitor: inactive; TrxR1 substrate: inactive; 12-LOX inh: 40µM; GRP78 ERSR act: inactive; TrxR1 inh: 50µM

How did COc1ccc2[nH]c(=O)c(CCC(=O)N3CCN(c4ccccn4)CC3)cc2c1 do in these assays?
12-LOX inh: inactive

What do the screens show for `COc1cc(NC(=O)C2=C(C)OCCS2)c(Cl)cc1C(=O)NCc1cccnc1`?
12-LOX inh: inactive

How did CS(=O)(=O)c1ccc(C(=O)OCc2nnc(-c3ccc(Cl)cc3)o2)cc1[N+](=O)[O-] do in these assays?
mIDH1 inhibitor: inactive; TrxR1 substrate: inactive; Anesthetic bind: inactive; GRP78 ERSR act: inconclusive; TrxR1 inh: 1.8µM

How did Cc1cc(C)c2c(=O)cc(C(=O)Nc3ccccc3F)oc2c1 do in these assays?
12-LOX inh: inactive

How did CCCNC(=S)Nc1cccc(C)c1 do in these assays?
12-LOX inh: inactive

What do the screens show for `O[C@@H]1C[C@@H](c2nc(-c3ccc4c(c3)OCO4)no2)N(C2CCOCC2)C1`?
12-LOX inh: inactive

What do the screens show for `CCOc1ccc(CC2NCCc3cc(OCC)c(OCC)cc32)cc1OCC` (centres undefined)?
mIDH1 inhibitor: inactive; TrxR1 substrate: inactive; 12-LOX inh: inactive; Anesthetic bind: inactive; GRP78 ERSR act: inactive; TrxR1 inh: 50.1µM

Results for COc1ccccc1-c1nccc(NCc2ccccc2)n1 ?
12-LOX inh: 22µM; GRP78 ERSR act: inactive

Results for CCc1c(C)sc(NC(=S)Nc2nc(C)cc(C)n2)c1C(=O)OC ?
mIDH1 inhibitor: inactive; TrxR1 substrate: inactive; 12-LOX inh: 22µM; Anesthetic bind: inactive; GRP78 ERSR act: inactive; TrxR1 inh: inactive

From PubChem
